# Results from the supplement of paper PMC10849652.
# Of roughly 7,900 targets only a part is listed; those with a hit were picked by preference. About 0.6% of all pairs of compound and target were hits. Unmarked numbers belong to inactive results.
# Compound: C1=CC=C(C=C1)[C@H](COC2=CC3=C(C=C2)NC(=O)N3)NC(=O)C4=CC=CN(C4=O)CC5=CC(=C(C=C5)F)F
# Test: log2 fold change, soluble protein after heating vs DMSO (PISA); higher = thermal stabilisation; K562 cells, 10 uM, 30 min; active = over 0.2 and 3.5 SD of the protein, either way, in both replicates (recomputed)
# How it was run: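 K562 cells at 2×10^6 cells/mL were exposed to 10 μM compound for 30 min, then aliquots were heated for 3 min across 48°C-58°C, pooled, and extracted in PBS containing 0.5% NP-40 at 4°C. The supernatant after 21,000xg for 90 min was taken as soluble protein and measured by TMTpro 16plex LC-MS/MS with channel sums equalised. Thermal stability is reported relative to control samples, with values from duplicates. Fold changes are given on a log2 scale.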
# Sequence of UniProt Q8N8N7 (Q8N8N7 whole entry, looked up): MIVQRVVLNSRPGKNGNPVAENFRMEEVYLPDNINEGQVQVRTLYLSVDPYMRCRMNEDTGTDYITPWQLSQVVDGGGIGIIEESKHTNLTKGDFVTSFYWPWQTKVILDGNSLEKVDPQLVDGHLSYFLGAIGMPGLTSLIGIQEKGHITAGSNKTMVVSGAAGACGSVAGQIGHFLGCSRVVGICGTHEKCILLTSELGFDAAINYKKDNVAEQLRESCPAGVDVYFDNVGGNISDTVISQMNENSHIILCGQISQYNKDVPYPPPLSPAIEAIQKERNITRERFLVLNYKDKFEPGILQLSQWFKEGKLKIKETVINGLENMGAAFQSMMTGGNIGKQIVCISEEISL
# Sequence of UniProt Q13131 (Q13131 whole entry, looked up): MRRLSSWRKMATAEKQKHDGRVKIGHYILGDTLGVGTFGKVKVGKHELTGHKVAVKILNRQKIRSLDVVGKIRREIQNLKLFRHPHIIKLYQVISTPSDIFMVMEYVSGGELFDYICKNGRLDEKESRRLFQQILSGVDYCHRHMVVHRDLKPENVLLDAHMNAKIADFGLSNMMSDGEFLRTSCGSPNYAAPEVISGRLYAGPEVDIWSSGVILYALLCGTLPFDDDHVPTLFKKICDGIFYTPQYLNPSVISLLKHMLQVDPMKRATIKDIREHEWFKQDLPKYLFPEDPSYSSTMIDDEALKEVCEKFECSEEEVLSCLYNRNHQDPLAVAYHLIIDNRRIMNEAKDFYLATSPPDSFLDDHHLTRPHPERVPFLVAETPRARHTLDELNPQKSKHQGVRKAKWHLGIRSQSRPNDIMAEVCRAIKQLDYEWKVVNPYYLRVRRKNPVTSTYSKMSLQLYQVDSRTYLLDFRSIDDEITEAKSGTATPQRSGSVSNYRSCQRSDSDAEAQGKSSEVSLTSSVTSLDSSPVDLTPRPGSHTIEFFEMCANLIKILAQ
# Sequence of UniProt P17980 (P17980 whole entry, looked up): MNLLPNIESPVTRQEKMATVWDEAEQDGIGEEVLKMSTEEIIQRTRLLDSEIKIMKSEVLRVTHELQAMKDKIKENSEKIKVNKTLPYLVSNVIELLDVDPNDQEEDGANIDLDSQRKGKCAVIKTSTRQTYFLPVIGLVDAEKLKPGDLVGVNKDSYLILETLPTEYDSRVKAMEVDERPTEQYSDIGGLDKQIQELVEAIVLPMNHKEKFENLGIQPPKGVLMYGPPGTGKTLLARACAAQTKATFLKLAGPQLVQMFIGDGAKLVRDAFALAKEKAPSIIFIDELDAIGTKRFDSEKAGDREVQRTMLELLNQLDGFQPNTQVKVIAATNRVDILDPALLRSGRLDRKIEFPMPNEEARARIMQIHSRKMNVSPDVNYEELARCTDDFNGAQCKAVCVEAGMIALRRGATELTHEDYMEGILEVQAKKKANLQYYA
# Sequence of UniProt P54619 (P54619 whole entry, looked up): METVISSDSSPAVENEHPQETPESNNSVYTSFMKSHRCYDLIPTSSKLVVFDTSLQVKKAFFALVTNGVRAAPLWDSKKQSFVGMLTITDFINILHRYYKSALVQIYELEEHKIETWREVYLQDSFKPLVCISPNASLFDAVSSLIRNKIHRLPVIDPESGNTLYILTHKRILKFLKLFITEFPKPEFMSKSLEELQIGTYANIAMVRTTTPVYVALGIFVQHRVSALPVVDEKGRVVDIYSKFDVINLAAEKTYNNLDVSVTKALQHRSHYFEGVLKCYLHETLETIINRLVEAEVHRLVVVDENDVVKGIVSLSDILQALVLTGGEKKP
# Sequence of UniProt Q9NUJ7 (Q9NUJ7 whole entry, looked up): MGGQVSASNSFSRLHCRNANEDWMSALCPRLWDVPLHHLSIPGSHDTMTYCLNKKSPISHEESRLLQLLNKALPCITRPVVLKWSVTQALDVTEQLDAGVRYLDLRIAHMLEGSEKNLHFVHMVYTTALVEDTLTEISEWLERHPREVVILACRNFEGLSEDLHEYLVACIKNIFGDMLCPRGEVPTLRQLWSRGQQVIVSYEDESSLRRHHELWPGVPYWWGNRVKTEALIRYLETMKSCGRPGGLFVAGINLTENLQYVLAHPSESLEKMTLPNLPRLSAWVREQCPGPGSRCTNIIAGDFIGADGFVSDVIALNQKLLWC
# Sequence of UniProt P11498 (P11498 whole entry, looked up): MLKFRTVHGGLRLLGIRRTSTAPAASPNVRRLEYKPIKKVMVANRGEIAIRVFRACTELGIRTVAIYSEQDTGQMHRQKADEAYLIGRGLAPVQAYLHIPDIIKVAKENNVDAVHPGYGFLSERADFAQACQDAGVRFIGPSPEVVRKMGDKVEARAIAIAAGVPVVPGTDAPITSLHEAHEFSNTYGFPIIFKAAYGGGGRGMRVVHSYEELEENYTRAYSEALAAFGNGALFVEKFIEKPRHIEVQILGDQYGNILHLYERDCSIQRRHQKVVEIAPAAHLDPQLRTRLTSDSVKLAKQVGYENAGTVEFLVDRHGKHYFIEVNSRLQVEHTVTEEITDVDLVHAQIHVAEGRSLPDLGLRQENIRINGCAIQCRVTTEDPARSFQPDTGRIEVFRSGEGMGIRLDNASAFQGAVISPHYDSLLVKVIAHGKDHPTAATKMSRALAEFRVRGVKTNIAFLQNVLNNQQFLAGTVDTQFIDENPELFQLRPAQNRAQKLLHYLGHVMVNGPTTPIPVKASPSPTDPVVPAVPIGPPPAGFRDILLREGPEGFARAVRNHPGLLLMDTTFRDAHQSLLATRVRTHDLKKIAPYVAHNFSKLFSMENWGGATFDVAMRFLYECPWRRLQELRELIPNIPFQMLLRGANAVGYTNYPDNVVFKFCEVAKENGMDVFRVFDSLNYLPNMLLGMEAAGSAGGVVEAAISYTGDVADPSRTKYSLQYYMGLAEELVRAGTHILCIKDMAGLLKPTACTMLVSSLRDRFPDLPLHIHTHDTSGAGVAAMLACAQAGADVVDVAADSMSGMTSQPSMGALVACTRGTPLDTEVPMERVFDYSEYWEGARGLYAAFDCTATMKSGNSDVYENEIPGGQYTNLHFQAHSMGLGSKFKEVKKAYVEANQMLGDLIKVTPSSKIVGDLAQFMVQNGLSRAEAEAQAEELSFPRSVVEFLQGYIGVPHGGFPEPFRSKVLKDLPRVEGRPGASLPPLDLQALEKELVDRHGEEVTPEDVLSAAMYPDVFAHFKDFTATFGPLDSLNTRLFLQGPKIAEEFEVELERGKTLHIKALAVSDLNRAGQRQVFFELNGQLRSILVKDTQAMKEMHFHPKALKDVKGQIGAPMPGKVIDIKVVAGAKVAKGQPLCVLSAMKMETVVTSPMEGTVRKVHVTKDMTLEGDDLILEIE
# Sequence of UniProt Q86T03 (Q86T03 whole entry, looked up): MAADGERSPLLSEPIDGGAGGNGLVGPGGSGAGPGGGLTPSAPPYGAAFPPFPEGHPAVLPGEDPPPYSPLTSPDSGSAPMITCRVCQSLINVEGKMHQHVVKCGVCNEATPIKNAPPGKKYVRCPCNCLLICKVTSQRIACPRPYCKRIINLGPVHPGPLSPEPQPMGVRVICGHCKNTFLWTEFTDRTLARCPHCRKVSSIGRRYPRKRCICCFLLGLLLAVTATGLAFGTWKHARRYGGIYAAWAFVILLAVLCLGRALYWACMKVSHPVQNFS
# Sequence of UniProt P51817 (P51817 whole entry, looked up): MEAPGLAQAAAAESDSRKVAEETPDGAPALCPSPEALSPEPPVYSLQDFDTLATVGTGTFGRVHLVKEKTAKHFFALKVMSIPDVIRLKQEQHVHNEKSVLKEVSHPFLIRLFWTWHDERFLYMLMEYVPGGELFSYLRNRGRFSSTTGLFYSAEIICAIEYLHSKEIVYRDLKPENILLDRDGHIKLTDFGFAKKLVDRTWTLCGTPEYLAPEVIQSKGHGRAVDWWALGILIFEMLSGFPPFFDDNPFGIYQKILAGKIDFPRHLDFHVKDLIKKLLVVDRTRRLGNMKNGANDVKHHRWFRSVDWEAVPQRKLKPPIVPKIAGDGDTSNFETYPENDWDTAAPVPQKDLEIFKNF
# Sequence of UniProt P27815 (P27815 whole entry, looked up): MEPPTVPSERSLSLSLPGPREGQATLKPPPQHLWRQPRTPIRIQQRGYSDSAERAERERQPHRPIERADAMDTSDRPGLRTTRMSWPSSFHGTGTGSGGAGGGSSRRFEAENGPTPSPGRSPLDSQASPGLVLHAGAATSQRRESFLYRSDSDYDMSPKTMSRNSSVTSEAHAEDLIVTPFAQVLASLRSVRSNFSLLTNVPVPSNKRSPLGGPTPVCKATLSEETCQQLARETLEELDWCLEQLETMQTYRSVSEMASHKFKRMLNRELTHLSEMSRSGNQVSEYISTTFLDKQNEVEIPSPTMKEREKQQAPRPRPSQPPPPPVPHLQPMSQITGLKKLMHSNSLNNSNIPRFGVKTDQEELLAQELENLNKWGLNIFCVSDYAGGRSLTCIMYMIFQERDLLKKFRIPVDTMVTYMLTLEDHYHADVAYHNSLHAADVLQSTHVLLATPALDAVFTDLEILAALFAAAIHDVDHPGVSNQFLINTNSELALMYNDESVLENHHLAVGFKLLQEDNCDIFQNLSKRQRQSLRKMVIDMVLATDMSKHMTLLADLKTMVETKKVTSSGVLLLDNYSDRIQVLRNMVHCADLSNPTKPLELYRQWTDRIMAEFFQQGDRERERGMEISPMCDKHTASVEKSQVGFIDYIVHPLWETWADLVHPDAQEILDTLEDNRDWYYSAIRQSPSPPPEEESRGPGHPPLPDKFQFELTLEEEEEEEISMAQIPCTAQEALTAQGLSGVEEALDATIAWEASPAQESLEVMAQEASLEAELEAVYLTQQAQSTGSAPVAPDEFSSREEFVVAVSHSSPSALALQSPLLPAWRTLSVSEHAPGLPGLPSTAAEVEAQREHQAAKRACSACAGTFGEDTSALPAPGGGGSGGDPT
# Sequence of UniProt Q7RTV0 (Q7RTV0 whole entry, looked up): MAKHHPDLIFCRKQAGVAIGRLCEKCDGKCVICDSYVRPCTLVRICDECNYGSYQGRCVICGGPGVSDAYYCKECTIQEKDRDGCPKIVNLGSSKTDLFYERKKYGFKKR
row,Target,log2 fold change
1,PRKD2 (UniProt M0R346),0.081
2,PPIL4 (UniProt Q8WUA2),0.012
3,PHF5A (UniProt Q7RTV0),0.048
4,PPP6R1 (UniProt Q9UPN7),-0.011
5,POP1 (UniProt Q99575),0.003
6,PSMB4 (UniProt P28070),0.024
7,PRKCG (UniProt P05129),-0.216
8,PPIL2 (UniProt Q13356),-0.028
9,PMM2 (UniProt O15305),0.003
10,PLCB3 (UniProt Q01970),-0.019
11,PRG4 (UniProt Q92954),0.007
12,PRKX (UniProt P51817),-0.754 (active)
13,PSMC4 (UniProt P43686),0.022
14,PSMC3 (UniProt P17980),0.014
15,PPP1R12B isoform 6 (UniProt O60237),-0.051
16,PCBP2 (UniProt F8VRH0),-0.033
17,PBX2 (UniProt P40425),-0.052
18,PRKAR1B (UniProt P31321),0.21

row,Target,log2 fold change
1,PRUNE1 (UniProt Q86TP1),-0.025
2,PSMD1 (UniProt Q99460),0.017
3,PIP4K2A (UniProt P48426),-0.091
4,PDE4A (UniProt P27815),-0.11
5,PPP2R5C isoform 2 (UniProt Q13362),-0.065
6,PPP1R12A (UniProt O14974),0.005
7,PIP4P1 isoform 2 (UniProt Q86T03),-0.016
8,PIP4P2 (UniProt Q8N4L2),0.045
9,POLR1A (UniProt O95602),0.049
10,RAB11FIP1 (UniProt Q6WKZ4),0.041
11,PC (UniProt P11498),-0.012
12,PTGR2 (UniProt Q8N8N7),0.004
13,PRKAG1 isoform 3 (UniProt P54619),-0.008
14,PLCXD1 (UniProt Q9NUJ7),-0.061
15,PTPA (UniProt Q15257),-0.013
16,PARP1 (UniProt P09874),-0.098
17,PRKAA1 isoform 2 (UniProt Q13131),0.001
18,PRKCA (UniProt P17252),-0.035
